From ChEMBL document CHEMBL3988442, “University of Dundee, Small-Polar-MMV Screening Library” (2021) come the findings set out here.

Structures are written as SMILES. Hit rate of the full screen: of about 48,000 compounds, about 13,000 (27%) showed an effect of 50% or more. The list shows a part of the results.

In the assay the test system is Wolbachia pipientis. Briefly: Anti-Wolbachia Cell-Based Screen. The assay is classed as functional. On the set-up: scale not given: in the data most compounds retested in dose-response had high values. To be noted: 5 µM.
As for `Cc1noc(C)c1CN(C)Cc1nc(N)c2ccccc2n1`, the “Percent Effect” value was -15.35%.

Regarding `CC(=O)c1cccc(S(=O)(=O)N2CCC(c3noc(C)n3)CC2)c1`, the “Percent Effect” value is -3.648%.

Take `COCCNC(=O)[C@H]1CC[C@@H]2[C@@H](CCN2S(C)(=O)=O)O1`: the “Percent Effect” value is -5.573%.

With `CC(C)(C)C(=O)N1CCC(c2nc(O)cc(-c3ccncc3)n2)CC1`, the “Percent Effect” value worked out at 112.4%.

As to `CC(C)n1nc(Cn2cccn2)c2c1CN(C1CCOC1)C2.O=C(O)C(F)(F)F` (stereo not given), the “Percent Effect” value was -7.587%.

Consider `CCC1=N[C@@]2(CC[C@@H]3CN(Cc4cccc(Cl)c4)C[C@@H]32)C(=O)N1C.O=C(O)C(F)(F)F`, for which the “Percent Effect” value stood at 95.01%.

As to `Cc1cc(S(=O)(=O)NC(C)(C)CN)c(F)cc1F.Cl`, the “Percent Effect” value came out at 112.3%.

For the compound `COc1ccccc1CC1CCN(C(=O)CCN2CCOC2=O)CC1`, the “Percent Effect” value is recorded as -13.03%.

As for `Cc1cc(Br)ccc1C(=O)N(C)CCNS(C)(=O)=O`, the “Percent Effect” value is listed as -13.91%.

On to `CCN(CC)c1ccc2ccc(C(=O)N3CCCCO3)cn12.O=C(O)C(F)(F)F`, for which the “Percent Effect” value is reported as -8.466%.

For the compound `CC1CN(Cc2ccccc2)CCCN1CCS(C)(=O)=O` (stereo not given), the “Percent Effect” value was -9.711%.

Regarding `O=C(Cc1ccc2c(c1)CCO2)N1CCCC(n2cccn2)C1` (stereo not given), the “Percent Effect” value is recorded as -1.485%.

With `Cc1nc(C)n(CC2CCCN2Cc2nc3ccccc3nc2C)n1` (stereo not given), the “Percent Effect” value worked out at -1.93%.

For `O=C(O)C(F)(F)F.O=C(O)C(F)(F)F.O=C(O)C(F)(F)F.c1cncc(C[C@H]2[C@H](N3CCOCC3)CCN2Cc2nccs2)c1`, the “Percent Effect” value was determined as 6.166%.

For the compound `COc1ccc2c3c1CN(C(C)=O)CC3=CC(C)(C)CO2`, the “Percent Effect” value stood at 80.53%.

`COc1ccccc1C1(O)CCCN(C(=O)c2cnc(SC)nc2)C1` (stereo not given): the “Percent Effect” value turned out to be 97.81%.

Turning to `Cc1cc(C)n(CC2CCCN2C(=O)c2ccc3ccccc3n2)n1` (stereo not given), the “Percent Effect” value was found to be 90.81%.

As for `Cn1cc(CN2C[C@@H](F)[C@@H](OCc3nc4cnccc4[nH]3)C2)cn1`, the “Percent Effect” value came to -2.303%.

For the compound `Cn1cc(NC(=O)N2CCC(NS(C)(=O)=O)CC2)ccc1=O`, the “Percent Effect” value came to -4.185%.

Turning to `Cl.Cl.c1ccc2c(c1)C(NC1CCCC1)CC21CCNCC1` (stereo not given), the “Percent Effect” value is 102.9%.

As to `Cn1c(CN2CCOC(Cn3cncn3)C2)nc2ccccc21` (stereo not given), the “Percent Effect” value is on record as -24%.

Regarding `c1csc(-c2noc(COCC3CCCO3)n2)c1` (stereo not given), the “Percent Effect” value is recorded as 0.9659%.

As to `Cc1ccc(CNC(=O)CN(C)CC2CCN(CCO)CC2)s1`, the “Percent Effect” value is -11.99%.

For `CC(=O)c1c(O)ccnc1C(F)(F)F`, the “Percent Effect” value turned out to be -30.29%.

As for `CCN1CCN(C(=O)NCc2cc[nH]n2)CC1`, the “Percent Effect” value amounted to 108.7%.

Take `COc1ccc(OC)c(CN(C)c2nc3c(cnn3C)c(=O)[nH]2)c1`: the “Percent Effect” value came out at -18.11%.

Consider `O=C(Cn1cccnc1=O)NC(Cc1ccsc1)c1cccnc1` (stereo not given), for which the “Percent Effect” value is 105%.

For `CN(C)CCN1CCN(C)c2nc(-c3ccccc3)ncc2C1=O`, the “Percent Effect” value came out at 101.9%.

On to `CN(Cc1nc2ccccc2[nH]1)C(=O)CN(C)c1ccccc1`, for which the “Percent Effect” value was -21.88%.

As to `Cc1noc(C)c1C1CCCN1CCC(=O)N1CCc2ccccc2C1` (stereo not given), the “Percent Effect” value is on record as -8.027%.

In the case of `CCNC(=O)CN(CC)Cc1nc2c(F)cccc2n1CC`, the “Percent Effect” value is -0.387%.

With `CC1c2ccc(F)cc2CCN1C(=O)c1nc(=O)[nH][nH]1` (stereo not given), the “Percent Effect” value is 110%.

For `CC(C)(C)c1nnc(CN2CCn3c(nnc3C3CC3)C2)o1`, the “Percent Effect” value came out at -1.017%.

With `Cc1ncc(-c2ccnc(N3CCN(C)CC3)n2)c(-c2cccnc2)n1`, the “Percent Effect” value is recorded as -5.726%.

For the compound `CCc1ccc(C(=O)N2CCC(O)(CN3CCOCC3)C(C)(C)C2)[nH]1` (stereo not given), the “Percent Effect” value is -6.859%.

For the compound `CN1CCO[C@@H]2CN(S(=O)(=O)c3cccs3)CC[C@@H]2C1.O=C(O)C(F)(F)F`, the “Percent Effect” value was 99.53%.

Regarding `Fc1ccc(-c2c[nH]c([C@@H]3COCCN3)n2)cc1`, the “Percent Effect” value is -3.188%.

With `Cc1ccc(CCN[C@@H]2c3ccccc3C3(CCNCC3)[C@H]2O)s1`, the “Percent Effect” value is on record as -1.865%.

Consider `C[C@@H]1CN(c2ccc(Cl)cn2)C[C@@]1(O)C1CC1`, for which the “Percent Effect” value came to 109.5%.

In the case of `Cc1cnn(CC2CN(Cc3nc4ccccc4n3C)CCO2)c1` (stereo not given), the “Percent Effect” value was 109.8%.

Turning to `O=C(c1cc(-c2ccco2)nc2c(Cl)cccc12)N1CC[C@H]2CNC[C@H]21`, the “Percent Effect” value was found to be -4.812%.

`CN(C)c1ccc(CCCNC(=O)Nc2ccc(C#N)cc2)cc1`: the “Percent Effect” value was found to be 14.16%.

`CC(C)Nc1nc(N2CCCC2)nc2c1CN(C(C)C)CC2`: the “Percent Effect” value is on record as 4.85%.

`O=C(O)C(F)(F)F.O=C(O)C(F)(F)F.c1ccc(CN2CCc3ncnc(C4CCOC4)c3CC2)nc1` (stereo not given): the “Percent Effect” value is recorded as 3.596%.

`CCS(=O)(=O)N1CC[C@@H]2[C@H](CC1)N(Cc1cccc(C)n1)CCS2(=O)=O.O=C(O)C(F)(F)F`: the “Percent Effect” value is given as -2.049%.

For the compound `Cc1nn(C(C)C)c(C)c1NC(=O)c1ccncc1`, the “Percent Effect” value is reported as 7.79%.

Consider `O=C(NC1CC(=O)N(C2Cc3ccccc3C2)C1)c1ccsc1` (stereo not given), for which the “Percent Effect” value is on record as -4.544%.

Regarding `Cc1cc(C)nc(CN(C)C(=O)c2cccc(CCC(C)(C)O)c2)c1`, the “Percent Effect” value was 33.03%.

Regarding `CN1CCN(Cc2cccnc2)C2(CCN(C3CCOCC3)C2)C1=O.O=C(O)C(F)(F)F.O=C(O)C(F)(F)F.O=C(O)C(F)(F)F` (stereo not given), the “Percent Effect” value is 4.033%.

Turning to `Cc1cc(CN(C)C2CCN(c3cccc(-c4cscn4)c3)CC2)on1`, the “Percent Effect” value is -19.07%.
